Each structure is given as a SMILES string.

This assay can be described thus: probe aNOTCH2 binding on compound microarray – biochemical, small-molecule microarray, 635/667 nm fluorescence, primary screen (AID 1121).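 Note: score merges feature fluorescence read at 667 nm with its signal to noise.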 The conditions noted are these: higher = more signal.
In turn, `CCOC(=O)[C@H](Cc1ccccc1)NC(=O)CCC1CC(OC(=O)NCc2cccc3ccccc23)CC2(CCCC(COC(=O)NCCc3ccccc3OC)O2)O1` (stereo not given in full) yielded a composite z-score of -0.126.

`O=C1C=C[C@@H](O)[C@@H]2[C@@H]3C(=O)N(c4cccc(Oc5ccccc5)c4)C(=O)[C@@H]3CC[C@@H]12`: the composite z-score is -0.176.

Take `O=C1C=C[C@@H](O)[C@@H]2[C@@H]3C(=O)N(Cc4ccccc4)C(=O)[C@@H]3CC[C@@H]12`: the composite z-score is -0.132.

`COC(=O)[C@H](C)NC(=O)CCC1CC(OC(=O)NCc2ccc3c(c2)OCO3)CC2(CCCC(COC(=O)NCc3ccccc3)O2)O1` (stereo not given in full): the composite z-score was -0.156.

In turn, `COc1ccc(COC(=O)NN=C2C[C@@H](O)[C@@H](O)[C@@H]3[C@@H]4C(=O)N(C(C)(C)C)C(=O)[C@@H]4CC[C@@H]23)cc1` returned a composite z-score of -0.167.

For the origin of these results see PubChem BioAssay.
